Reference: publication PMC7862700, “An all-to-all approach to the identification of sequence-specific readers for epigenetic DNA modifications on cytosine”

What was measured:
Assay in all cases: DAPPL (digital affinity profiling via proximity ligation, sequencing); 10 mM Tris-HCl pH 7.5, 50 mM NaCl, 1 mM DTT, 4% glycerol, room temperature, 30 min; GST-TFs on glutathione beads, 16-mer random dsDNA library, 0.1% formaldehyde crosslink after washing; high values mean tight binding
Details in all cases: protein: recombinant; tags: N-terminal GST; dsDNA, one strand shown
FLI1 = molecular target: T1, FLI1 (Homo sapiens, UniProt Q01543 1-452)
T1 sequence: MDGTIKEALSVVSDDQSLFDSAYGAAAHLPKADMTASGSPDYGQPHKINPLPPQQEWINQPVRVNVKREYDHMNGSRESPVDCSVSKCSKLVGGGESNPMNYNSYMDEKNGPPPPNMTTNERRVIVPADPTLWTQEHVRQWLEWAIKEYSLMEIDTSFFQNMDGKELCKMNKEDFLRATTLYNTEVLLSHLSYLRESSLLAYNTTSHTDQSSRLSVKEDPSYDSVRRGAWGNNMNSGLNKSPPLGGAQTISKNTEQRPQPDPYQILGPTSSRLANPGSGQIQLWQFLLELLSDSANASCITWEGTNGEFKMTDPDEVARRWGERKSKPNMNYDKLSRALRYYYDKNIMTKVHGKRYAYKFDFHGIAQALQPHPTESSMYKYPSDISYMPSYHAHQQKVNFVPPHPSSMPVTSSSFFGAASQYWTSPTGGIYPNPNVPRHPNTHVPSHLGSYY
Outline: (§1)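 Binding signal is defined as a hexamer's read frequency for one factor over its frequency for the tag-only sample. To obtain reads, GST-fused human transcription factors were expressed in yeast, captured on glutathione beads, barcoded with DNA and pooled with that sample. Pools met 200 nmole of a 16-mer random double-stranded DNA library in Tris/NaCl/DTT/glycerol buffer for 30 min at room temperature before washing, 0.1% formaldehyde crosslinking, proximity ligation (BsaI/T4 ligase, 1 h, 37 °C), PCR and Illumina NextSeq500 sequencing.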

ELK1 = molecular target: T2, ELK1 (Homo sapiens, UniProt P19419 1-428)
T2 sequence: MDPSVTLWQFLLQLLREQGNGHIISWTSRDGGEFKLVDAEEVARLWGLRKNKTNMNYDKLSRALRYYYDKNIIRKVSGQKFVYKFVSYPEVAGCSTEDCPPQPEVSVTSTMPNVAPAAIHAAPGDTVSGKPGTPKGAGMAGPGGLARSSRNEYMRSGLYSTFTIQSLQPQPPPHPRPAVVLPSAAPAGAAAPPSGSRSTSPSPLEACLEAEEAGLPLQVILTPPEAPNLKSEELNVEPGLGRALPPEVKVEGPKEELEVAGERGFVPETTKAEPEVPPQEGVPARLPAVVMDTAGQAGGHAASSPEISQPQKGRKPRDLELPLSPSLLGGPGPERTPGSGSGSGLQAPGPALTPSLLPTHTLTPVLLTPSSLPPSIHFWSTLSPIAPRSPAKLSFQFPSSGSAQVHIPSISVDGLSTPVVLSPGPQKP
Outline: as §1

GABPA = molecular target: T3, GABPA (Homo sapiens, UniProt Q06546 1-454)
T3 sequence: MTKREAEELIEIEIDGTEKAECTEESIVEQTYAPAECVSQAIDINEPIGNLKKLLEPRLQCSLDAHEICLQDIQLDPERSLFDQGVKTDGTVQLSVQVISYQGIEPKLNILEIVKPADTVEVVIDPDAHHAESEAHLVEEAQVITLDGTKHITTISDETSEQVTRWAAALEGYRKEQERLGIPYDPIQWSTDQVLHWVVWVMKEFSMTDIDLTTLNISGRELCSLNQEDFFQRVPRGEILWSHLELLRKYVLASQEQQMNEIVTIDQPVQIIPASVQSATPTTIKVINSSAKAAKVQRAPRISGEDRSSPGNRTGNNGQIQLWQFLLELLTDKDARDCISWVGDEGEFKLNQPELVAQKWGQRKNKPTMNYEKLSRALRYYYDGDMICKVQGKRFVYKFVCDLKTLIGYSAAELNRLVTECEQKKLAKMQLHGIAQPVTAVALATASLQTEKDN
Outline: as §1

ERG = molecular target: T4, ERG (Homo sapiens, UniProt P11308 1-479)
T4 sequence: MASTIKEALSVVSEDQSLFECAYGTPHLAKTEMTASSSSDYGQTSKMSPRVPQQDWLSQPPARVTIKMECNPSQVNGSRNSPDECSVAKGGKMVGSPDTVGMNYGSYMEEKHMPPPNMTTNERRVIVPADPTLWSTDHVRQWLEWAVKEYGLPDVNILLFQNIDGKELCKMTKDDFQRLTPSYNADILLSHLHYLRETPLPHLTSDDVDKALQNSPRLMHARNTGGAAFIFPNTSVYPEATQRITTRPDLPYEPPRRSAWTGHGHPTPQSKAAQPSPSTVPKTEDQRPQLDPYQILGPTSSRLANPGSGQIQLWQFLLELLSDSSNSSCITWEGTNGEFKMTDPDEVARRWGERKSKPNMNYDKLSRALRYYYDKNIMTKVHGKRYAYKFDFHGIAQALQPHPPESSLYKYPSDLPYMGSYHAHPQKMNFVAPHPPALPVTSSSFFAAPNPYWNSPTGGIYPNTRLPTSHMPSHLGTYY
Outline: as §1

ELF1 = ELF1 (Homo sapiens, UniProt P32519 1-619)
ELF1, sequence (P32519 whole entry): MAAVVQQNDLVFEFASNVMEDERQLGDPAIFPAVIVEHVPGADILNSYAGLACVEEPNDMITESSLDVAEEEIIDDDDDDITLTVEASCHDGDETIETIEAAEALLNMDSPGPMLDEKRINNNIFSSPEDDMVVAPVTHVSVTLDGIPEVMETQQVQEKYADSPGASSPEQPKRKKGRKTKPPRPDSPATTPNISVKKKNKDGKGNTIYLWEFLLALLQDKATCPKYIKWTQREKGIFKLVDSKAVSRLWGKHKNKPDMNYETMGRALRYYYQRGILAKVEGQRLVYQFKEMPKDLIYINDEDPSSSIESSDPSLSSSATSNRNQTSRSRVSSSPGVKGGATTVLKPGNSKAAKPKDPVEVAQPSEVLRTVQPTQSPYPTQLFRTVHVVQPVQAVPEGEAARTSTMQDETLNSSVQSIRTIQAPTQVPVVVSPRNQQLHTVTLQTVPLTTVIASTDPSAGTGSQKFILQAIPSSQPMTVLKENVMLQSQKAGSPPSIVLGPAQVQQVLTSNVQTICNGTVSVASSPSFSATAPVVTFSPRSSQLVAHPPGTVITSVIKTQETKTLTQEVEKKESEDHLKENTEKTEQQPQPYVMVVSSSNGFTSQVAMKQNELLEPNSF
Outline: as §1

EHF = molecular target: T5, EHF (Homo sapiens, UniProt Q9NZC4 1-300)
T5 sequence: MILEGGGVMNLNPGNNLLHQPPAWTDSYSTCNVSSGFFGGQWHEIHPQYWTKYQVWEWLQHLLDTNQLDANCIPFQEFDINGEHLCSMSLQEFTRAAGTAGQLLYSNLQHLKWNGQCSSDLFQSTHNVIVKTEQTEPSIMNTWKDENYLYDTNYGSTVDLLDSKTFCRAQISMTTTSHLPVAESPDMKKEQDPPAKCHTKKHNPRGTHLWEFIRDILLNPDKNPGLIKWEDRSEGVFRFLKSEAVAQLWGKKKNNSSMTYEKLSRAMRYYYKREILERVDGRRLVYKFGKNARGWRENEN
Outline: as §1

SPI1 = SPI1 (Homo sapiens, UniProt P17947 1-270)
Outline: as §1

SPIB = SPIB (Homo sapiens, UniProt Q01892 1-262)
SPIB, sequence (Q01892 whole entry): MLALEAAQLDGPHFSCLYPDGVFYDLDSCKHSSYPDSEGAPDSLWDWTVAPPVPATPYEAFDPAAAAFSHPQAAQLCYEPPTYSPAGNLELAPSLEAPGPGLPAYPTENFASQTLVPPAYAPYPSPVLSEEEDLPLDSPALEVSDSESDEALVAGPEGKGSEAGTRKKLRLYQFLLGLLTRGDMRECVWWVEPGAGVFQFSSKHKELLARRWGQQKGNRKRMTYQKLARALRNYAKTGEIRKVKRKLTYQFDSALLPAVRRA
Outline: as §1

ELK3 = molecular target: T6, ELK3 (Homo sapiens, UniProt P41970 1-407)
T6 sequence: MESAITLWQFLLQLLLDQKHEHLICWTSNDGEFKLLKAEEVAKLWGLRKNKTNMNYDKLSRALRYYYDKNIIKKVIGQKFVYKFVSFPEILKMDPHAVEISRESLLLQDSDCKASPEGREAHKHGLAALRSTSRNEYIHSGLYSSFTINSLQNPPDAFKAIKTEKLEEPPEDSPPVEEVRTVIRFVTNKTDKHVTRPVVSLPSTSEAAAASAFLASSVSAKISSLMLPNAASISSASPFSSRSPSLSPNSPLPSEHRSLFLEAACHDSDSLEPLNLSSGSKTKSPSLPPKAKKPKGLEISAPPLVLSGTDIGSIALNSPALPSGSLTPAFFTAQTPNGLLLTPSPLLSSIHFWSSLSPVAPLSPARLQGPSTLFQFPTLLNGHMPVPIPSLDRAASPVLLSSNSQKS
Outline: as §1

## ATTCTG
FLI1
  binding signal: 1.35 fold enrichment (6-mer frequency, TF over GST control)
ELK1
  binding signal: 1.23 fold enrichment (6-mer frequency, TF over GST control)
GABPA
  binding signal: 1.33 fold enrichment (6-mer frequency, TF over GST control)
ERG
  binding signal: 1.21 fold enrichment (6-mer frequency, TF over GST control)
ELF1
  binding signal: 1.26 fold enrichment (6-mer frequency, TF over GST control)
EHF
  binding signal: 1.34 fold enrichment (6-mer frequency, TF over GST control)
SPI1
  binding signal: 1.27 fold enrichment (6-mer frequency, TF over GST control)
SPIB
  binding signal: 1.15 fold enrichment (6-mer frequency, TF over GST control)
ELK3
  binding signal: 1.37 fold enrichment (6-mer frequency, TF over GST control)
